# EPAC1 ag: agonists of human EPAC1; AID 720707; O95398; EPAC1 agonist qHTS, biochemical assay; response scale: 100% = response to 6.5 mM cAMP; Potency, µM (top dose mostly 154 µM), for the others: top-dose activation, usual class: activators; 360,000 tested, 0.073% active; also: potency is read from the fitted curve at half-maximal effect; nearly all actives have a fitted effect of over 60% in size
#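 Nucleotide exchange assay: 100 nM EPAC1 with 250 nM Rap1B loaded with BODIPY-GDP and 50 uM GDP, room temperature. Fluorescence (480/540 nm) read every 5 min for 30 min; signal change normalized to 6.5 mM cAMP as full agonist.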
# IL2 activator: activators of IL-2. activation, % (series mostly up to about 46 µM). IL-2 activation reporter assay, cell-based qHTS; stimulated with anti-CD3/CD4/CD28 beads; in transgenic mouse T cells. 360,000 tested, 0.065% active; in the data active = activation above about 50%; inconclusive = mostly about 30% to 49%; also: 0% is about no effect
#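 Using fluorescent plate cytometry, EGFP and DsRed are detected in transgenic mouse T cells stimulated 18 h at 37 degrees C with antibody-coated beads after 60 min compound pretreatment.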
# EPAC2 antag: blocks human EPAC2 exchange factor; Q8WZA2; EPAC2 GEF exchange of Rap1B-BODIPY-GDP, fluorescence; Potency, µM (titrated, usually from 114 µM), without a hit: at the top dose activity, negative = inhibition, actives largely listed as inhibitors; 360,000 tested, 0.18% active; also: potency is read from the fitted curve at half-maximal effect; % is scaled to controls: 0 for no effect and ±100 for the full control effect; nearly all actives have a fitted effect of over 45% in size
# EPAC1 antagonist: EPAC1 (human) antagonism. Potency, µM (series often up to 115 µM), for inactives: at the highest dose activity change, negative = inhibition, hits mostly inhibitors. 360,000 tested, 0.14% active. AID 720709. O95398. EPAC1 GEF assay, Rap1b-BODIPY-GDP exchange fluorescence;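 also: potency is read from the fitted curve at half-maximal effect; plate controls were vehicle for no effect and positive control for full effect; nearly all actives have a fitted effect of over 50% in size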
# EPAC2 ag: activates human EPAC2 exchange factor; Q8WZA2; 360,000 tested, 0.079% active; EPAC2 activation, biochemical qHTS; response scale: 100% = 6.5 mM cAMP response; Potency, µM (titrated, usually from 154 µM), for the others: top-dose activation, usual class: activators; AID 720711; also: potency is read from the fitted curve at half-maximal effect; nearly all actives have a fitted effect of over 50% in size
#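 Nucleotide exchange monitored as fluorescence drop when BODIPY-GDP leaves Rap1B. Reaction: 100 nM EPAC2, 250 nM RAP1B-BODIPY-GDP, 50 uM GDP, room temperature, kinetic read over 30 min. Activity expressed relative to 6.5 mM cAMP.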
# PKM2 activator: increases activity of human pyruvate kinase M2. purified PKM2, Kinase-Glo ATP luminescence, activation; response scale: 0% is enzyme alone, no compound. P14618. 260,000 tested, 0.34% active. Potency, µM (top dose mostly 57.5 µM), without a hit: at the top dose activation, most hits filed as activators; also: potency is read from the fitted curve at half-maximal effect; % is scaled to controls: 0 for no effect and ±100 for the full control effect; nearly all actives have a fitted effect of over 55% in size
# Target sequence (P14618 whole entry, looked up): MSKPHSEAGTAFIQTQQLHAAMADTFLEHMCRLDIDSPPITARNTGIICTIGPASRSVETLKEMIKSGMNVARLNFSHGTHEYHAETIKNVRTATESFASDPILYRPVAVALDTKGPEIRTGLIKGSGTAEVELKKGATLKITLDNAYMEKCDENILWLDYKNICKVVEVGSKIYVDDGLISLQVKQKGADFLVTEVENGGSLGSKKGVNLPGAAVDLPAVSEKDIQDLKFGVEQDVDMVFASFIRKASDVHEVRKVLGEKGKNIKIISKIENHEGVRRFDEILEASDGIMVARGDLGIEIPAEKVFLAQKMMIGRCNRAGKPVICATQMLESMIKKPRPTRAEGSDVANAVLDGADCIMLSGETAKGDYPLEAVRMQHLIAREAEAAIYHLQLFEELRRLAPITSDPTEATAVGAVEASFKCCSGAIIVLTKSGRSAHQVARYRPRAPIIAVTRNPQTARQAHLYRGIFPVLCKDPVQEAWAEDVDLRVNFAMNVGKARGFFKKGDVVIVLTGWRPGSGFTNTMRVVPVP
#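 ATP formation by purified human PK-M2, quantified via coupled luciferase luminescence after 1 h at room temperature with 0.1 mM ADP and 0.5 mM PEP final.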
# HeLa viability: HeLa cytotoxicity, CellTiter-Glo readout. activity change, negative = cytotoxicity, % at 57.5 µM. shares compounds with PKM2 activator. 230 tested, under 10 active. HeLa viability, CellTiter-Glo ATP luminescence, 24 h; also: % of control where 0% means no effect
# Numbers without * were called inactive; ? = inconclusive; . = no result given; [ ] = dose if it differs, or a comment. An excerpt weighted towards active compounds, which were near 0.64% of everything screened. Unless noted, calls follow the shape of the dose curve; as a rule, active = well fitted curve in the direction sought with a large enough effect; inconclusive = small, poorly fitted or top-dose-only effect, or another doubt; inactive = no such curve, though single readings can be large; an effect the other way counts as inactive or inconclusive.
SMILES,EPAC1 ag,IL2 activator,EPAC2 antag,EPAC1 antagonist,EPAC2 ag,PKM2 activator,others
CC(=O)Nc1cc(-c2cccnc2)cn2c(-c3ccc(F)cc3)cnc12,-8.9%,-0.6,-12.2%,-9.7%,5.4%,.,
COc1ccc(/C=C2\SC(=S)N(CCCC(=O)N3CCN(C)CC3)C2=O)cc1OC,1.0%,0.2,10.8%,5.4%,4.2%,.,
O=S(=O)(c1ccc2c(c1)OCCO2)C1CCC(S(=O)(=O)c2c(F)cccc2F)CC1 (configuration not stated),-10.6%,-1.1,-8.3%,10.5%,-1.2%,.,
O=S(=O)(c1ccc2c(c1)OCCO2)N1CCN(S(=O)(=O)c2c(F)ccc(O)c2F)CC1,.,.,.,.,.,.,HeLa viability=-5.9
CC1CCc2c(C(=O)Nc3ccc(N4CCOCC4)cc3)csc2C1 (configuration not stated),-4.0%,-2.4,23.0%,7.8%,-10.5%,1.9%,
Cc1ccc(CSC2=NCCN2S(=O)(=O)c2ccc(F)cc2)cc1,7.5%,-1.1,50.1µM*,?,11.6%,10.8%,
O=c1c2cc([N+](=O)[O-])cc([N+](=O)[O-])c2[nH]n1-c1ccccc1,-11.7%,0.2,44.7µM*,?,-16.5%,.,
Cc1cccc(CN2C(=O)N/C(=C/c3ccc(C)s3)C2=O)c1,-9.2%,13.8,-0.6%[57.1 µM],12.7%,27.3%,16.7%,
O=C(CSc1nnc(-c2ccccc2)n1Cc1ccco1)Nc1ccc2c(c1)OCCO2,13.2%,-0.9,-11.9%,-6.0%,9.8%,5.7%,
Cc1occc1-c1nnc(SCC(=O)c2ccc(Cl)cc2)n1C,-0.5%,0.0,1.6%,-2.8%,-0.3%,8.6%,
COc1ccccc1CNC(=O)CN(C)CC(=O)Nc1ccc(F)c(F)c1F,-0.3%,0.3,2.6%,15.8%,3.5%,.,
CSc1nc(NCCOCCO)c2sc3nc(-c4ccco4)c4c(c3c2n1)CCC4,-8.1%,-0.2,5.5%,-10.8%,4.9%,22.4µM*,
CC(C)Cc1csc(NC(=O)c2ccccc2Cl)c1C(=O)O,11.7%,3.2,8.0%,8.8%,6.4%,-14.7%,
O=C(O)CCN1C(=O)/C(=C\c2cccc(Oc3ccccc3)c2)SC1=S,3.2%,0.0,79.4µM*,?,7.8%,.,
COc1ccc(/C=C/C(=O)O)cc1S(=O)(=O)NC1CCS(=O)(=O)C1 (configuration not stated),-2.4%,-0.6,17.6%,9.3%,-1.0%,-14.1%,
COc1ccc(S(=O)(=O)N2CCC(C(=O)NCc3cccc(OC)c3)CC2)cc1,5.8%,-2.4,7.1%,7.7%,-2.6%,1.58µM*,HeLa viability=0.0
CC(C)Cc1csc(NC(=O)c2ccc(Cl)cc2)c1C(=O)O,-10.7%,-0.4,-1.3%,17.8µM*,-4.1%,0.7%,
CN(C)S(=O)(=O)c1ccc(C(=O)OCc2nnc(-c3ccccc3)o2)cc1,-1.4%,2.6,-5.7%,-5.5%,3.1%,-1.9%,
CCOc1ccc(S(=O)(=O)N2CCc3ccccc3C2)cc1,13.5%,-0.6,-11.7%,-2.8%,13.4%,15.8%,
COc1cccc(NC(=O)CSc2nnc3cc(C)nc(N)n23)c1,2.9%,1.1,8.6%,1.2%,1.4%,1.78µM*,HeLa viability=0.0
COc1ccc2c(c1)c(/C=C/c1cc[n+](C)cc1)cn2C,15.1%,238.2*,26.9%,-5.4%,24.2%,.,

# High-throughput results deposited in PubChem BioAssay by National Center for Advancing Translational Sciences (NCATS).
